Reference: the supplement of paper PMC13380429

Test system: Vero E6 infected with SARS-CoV-2
Experiment: inhibition of SARS-CoV-2 cytopathic effect; higher = more antiviral protection, active = above 15
Conditions: 48 h

Measured: inhibition of SARS-CoV-2 cytopathic effect

COc1cc2ncnc(Nc3ccc(Oc4ccccc4)cc3)c2cc1OC [SRC-kinase-inhibitor-I]
inactive: 1 nM 14.1% | 8.33 nM 2.88% | 100 nM 0.56% | 833.33 nM -4.38% | 10000 nM -9.32%

Cc1ccc(S(=O)(=O)NC(=O)NN2CC3CCCC3C2)cc1 (stereo not given) [gliclazide]
inactive: 1 nM 0.85% | 8.33 nM 1.91% | 100 nM 1.12% | 833.33 nM 2.55% | 10000 nM 2.6%

CC(Oc1ccc(O)cc1)(P(=O)(O)O)P(=O)(O)O
inactive: 1 nM -3.21% | 8.33 nM -1.85% | 100 nM 3.91% | 833.33 nM -1.36% | 10000 nM -1.37%

O=c1[nH]cc(F)c(=O)[nH]1 [5-fluorouracil]
inactive: 1 nM 0.75% | 8.33 nM 1.63% | 100 nM 1.29% | 833.33 nM 0.37% | 10000 nM 1.52%

NC(=O)c1ccc(N(C(N)=O)c2c(F)cccc2F)nc1-c1ccc(F)cc1F
inactive: 1 nM -0.41% | 8.33 nM -1.25% | 100 nM -4.38% | 833.33 nM -0.33% | 10000 nM -1.52%

C[C@@H]1O[C@@H]1P(=O)(O)O
inactive: 1 nM 0.82% | 8.33 nM -0.13% | 100 nM -0.02% | 833.33 nM 0.37% | 10000 nM 0.09%

CO/N=C(\C(=O)N[C@@H]1C(=O)N2C(C(=O)O)=C(CSc3nc(C)c(CC(=O)O)s3)CS[C@H]12)c1csc(N)n1 [cefodizime]
inactive: 1 nM -6.45% | 8.33 nM -0.68% | 100 nM -2% | 833.33 nM -0.21% | 10000 nM -4.2%

C[C@]12CC[C@H](O)C[C@H]1CC[C@@H]1[C@@H]2CC[C@]2(C)[C@@H](c3ccc(=O)oc3)C[C@H]3O[C@]132 [resibufogenin]
inactive: 1 nM -0.2% | 8.33 nM -2.33% | 100 nM -5.86% | 833.33 nM -20.4% | 10000 nM -20.4%

CCN(CC)CCOC(=O)C1(C2CCCCC2)CCCCC1 [dicycloverine]
inactive: 8.33 nM 0.53% | 100 nM 2.57% | 833.33 nM 0.85% | 10000 nM 1.16%
active: 1 nM 17.5%

NC[C@@H]1CC[C@@H](N)[C@@H](O[C@H]2[C@H](O)[C@@H](O[C@H]3O[C@H](CO)[C@@H](O)[C@H](N)[C@H]3O)[C@H](N)C[C@@H]2N)O1 [dibekacin]
inactive: 1 nM 5.18% | 8.33 nM -1.26% | 100 nM 1.67% | 833.33 nM 2% | 10000 nM 1.51%

N=C(N)NCCC[C@H](NC(=O)[C@@H]1CCCN1C(=O)[C@@H]1CSSC[C@H](N)C(=O)N[C@@H](Cc2ccc(O)cc2)C(=O)N[C@@H](Cc2ccccc2)C(=O)N[C@@H](CCC(N)=O)C(=O)N[C@@H](CC(N)=O)C(=O)N1)C(=O)NCC(N)=O [vasopressin]
inactive: 1 nM 3.02% | 8.33 nM -0.42% | 100 nM 1.64% | 833.33 nM 0.05% | 10000 nM -0.05%

N=C(N)NCc1cccc(I)c1 [iobenguane]
inactive: 1 nM -1.82% | 8.33 nM -0.29% | 100 nM 1.79% | 833.33 nM 2.26% | 10000 nM 6.21%

Nc1ncnc2c1ncn2[C@@H]1O[C@H](COP(=O)(O)OP(=O)(O)OP(=O)(O)OP(=O)(O)OC[C@H]2O[C@@H](n3cnc4c(N)ncnc43)[C@H](O)[C@@H]2O)[C@@H](O)[C@H]1O [diadenosine-tetraphosphate]
inactive: 1 nM 1.69% | 8.33 nM 0.56% | 100 nM 0.34% | 833.33 nM 1.06% | 10000 nM -1.97%

COc1cc2nc(N3CCN(C(=O)c4ccco4)CC3)nc(N)c2cc1OC [prazosin]
inactive: 1 nM 0.79% | 8.33 nM -8.02% | 100 nM -0.93% | 833.33 nM -1.57% | 10000 nM 1.13%

COc1cc(C[C@@H](CO)[C@H](CO)Cc2ccc(O)c(OC)c2)ccc1O [secoisolariciresinol-(-)]
inactive: 1 nM 1.65% | 8.33 nM 5.68% | 100 nM 0.9% | 833.33 nM 0.53% | 10000 nM -4.27%

CCCN1CCC[C@@H]2Cc3n[nH]cc3C[C@H]21 [quinpirol-(-)]
inactive: 1 nM -2.17% | 8.33 nM 2.95% | 100 nM 0.48% | 833.33 nM -2.24% | 10000 nM -0.87%

CC1CNc2c(cccc2S(=O)(=O)N[C@@H](CCCNC(=N)N)C(=O)N2CC[C@@H](C)C[C@@H]2C(=O)O)C1 (mixture of isomers) [argatroban]
inactive: 1 nM -2.89% | 8.33 nM 2.45% | 100 nM 0.37% | 833.33 nM 0.05% | 10000 nM -0.11%
